Laboratory results published in PubChem BioAssay (NCI).
About 79,000 compounds went through this panel and 15% of them were active in at least one assay; those are over-represented in the sample as a whole. Rule as the data show it: active = growth inhibition above about 70%; inactive = the rest.

What was measured:
[1] = NCI Yeast Anticancer Drug Screen. Data for the rad50 strain (AID 155);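 also: 0% = growth of vehicle-only cultures of the same strain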; conditions: S. cerevisiae rad50 strain growth inhibition; at 50.0 µM; stronger effect = higher value
Summary of the method: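 Genetically altered yeast (DNA repair pathway); compound treatment; growth inhibition vs vehicle ctrl.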

[2] = NCI Yeast Anticancer Drug Screen. Data for the mec2-1 strain (AID 157); conditions: S. cerevisiae mec2-1 strain, at 50.0 µM, stronger effect = higher value
Summary of the method: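 mec2-1 yeast strain, carrying an alteration in DNA damage repair or cell cycle control, was exposed to compounds; growth inhibition was measured relative to vehicle-treated controls.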

[3] = NCI Yeast Anticancer Drug Screen. Data for the sgs1 mgt1 strain (AID 161);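 also: 0% = growth of cultures given vehicle only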; conditions: S. cerevisiae sgs1 mgt1 strain, at 50.0 µM, stronger effect = higher value
Summary of the method: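 Growth of a repair-deficient yeast mutant was monitored after compound treatment and expressed as inhibition relative to vehicle-treated cultures.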

[4] = NCI Yeast Anticancer Drug Screen. Data for the cln2 rad14 strain (AID 165);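 also: 0% = growth equal to vehicle treated cultures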; conditions: S. cerevisiae cln2 rad14 strain, at 50.0 µM, stronger effect = higher value
Summary of the method: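 Yeast carrying cln2 and rad14 alterations (cell cycle control and DNA damage repair) were exposed to compounds. Growth inhibition was measured against vehicle-treated controls.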

[5] = NCI Yeast Anticancer Drug Screen. Data for the bub3 strain (AID 167); conditions: S. cerevisiae bub3 mutant strain, at 50.0 µM, stronger effect = higher value
Summary of the method: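 Yeast carrying a defined mutation is treated with each compound, and growth is compared with that of vehicle-exposed cells to give inhibition.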

[6] = NCI Yeast Anticancer Drug Screen. Data for the mlh1 rad18 strain (AID 175); conditions: S. cerevisiae mlh1 rad18 strain growth inhibition; at 50.0 µM; stronger effect = higher value
Summary of the method: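 Growth inhibition of the yeast strain was measured after compound exposure and expressed relative to vehicle-treated controls. The strain carries defined defects in DNA damage repair.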

Measured: growth inhibition

CN(C)C(=O)Nc1cccc(OC(=O)NC2CC2)c1
inactive: [1] 4.4% | [2] 16.9% | [3] 26.9% | [4] -8.35% | [5] 19.8% | [6] -4.1%

O=C(O)C1CCCCC1C(=O)NCc1ccco1 (stereo unspecified)
inactive: [1] 5.25% | [2] 4.55% | [3] 4.05% | [4] 3.7% | [5] 25.4% | [6] 0.05%

COC(=O)c1nc(N)[nH]c(=O)c1CCCCCc1c(C(=O)OC)nc(N)[nH]c1=O
inactive: [1] -4.8% | [2] -0.15% | [3] -9.2% | [4] 6.5% | [5] -0.3% | [6] -17.6%

O=C1C=CC2(C=C1)OCC(=O)O2
inactive: [1] 6.15% | [2] 10.2% | [3] 3.25% | [4] 4.65% | [5] -3.1% | [6] 0.5%

O=C(NN1C(=O)CS(=O)(=O)C1c1ccc(C(F)(F)F)cc1)c1ccncc1 (stereo unspecified)
inactive: [1] -10.7% | [2] 2.2% | [3] 5.8% | [4] 8.8% | [5] 1.05% | [6] 7.75%

O=C1c2ccccc2C(=O)N1CNc1ccccc1S
inactive: [1] 13.2% | [2] 5.1% | [3] 19.6% | [4] 28.4% | [5] 22.1% | [6] -8%

CCOc1c(N=Nc2ccccc2[N+](=O)[O-])c(C)nn1C(N)=S
inactive: [1] -6.5% | [2] -5.95% | [3] 24.5% | [4] -26.8% | [5] -20.9% | [6] 17.4%

O=c1cc(O)cc(CO)o1
inactive: [1] -7.65% | [2] 5.7% | [3] -9.8% | [4] 1.2% | [5] -21.2% | [6] -2.05%

CC(=O)N=C1N(/C=C2\C(=O)Oc3ccccc3C2=O)C(=O)/C(=C/c2ccc(OC(C)=O)cc2)N1C
inactive: [1] -9.55% | [2] -17% | [3] -14.9% | [4] 12.9% | [5] 1.05% | [6] 0.75%

C=C(C)C(=O)O[C@H]1CC2=C[C@@H](C[C@@]3(C)O[C@@H]3[C@H]3OC(=O)C(=C)[C@@H]31)OC2=O
inactive: [1] -8.35% | [2] 10.1% | [3] 22.2% | [4] 6.4% | [5] -10% | [6] -5.15%

COc1ccc(OCOCOc2ccc(OC)cc2)cc1
inactive: [1] -8.05% | [2] 9.5% | [3] 12.2% | [4] -285% | [5] 42.9% | [6] -27.8%

COc1ccc(C2CC(c3cc(C)ccc3O)=NC(N)=N2)cc1 (stereo unspecified)
inactive: [1] 19.6% | [2] 12.8% | [3] 15.8% | [4] 13.2% | [5] 13.4% | [6] 23.4%

COc1cc(/C=C2/C(=O)N(C(=O)c3ccccc3O)N=C2C)ccc1O
inactive: [1] -6.55% | [2] -10.3% | [3] -9.4% | [4] 9.75% | [5] 1.65% | [6] -13.9%

Cc1ccc(C)c(N=C2NC(=O)C(CC(=O)Nc3ccc(Cl)cc3Cl)S2)c1 (stereo unspecified)
inactive: [1] -7.5% | [2] 2.75% | [3] -9.65% | [4] 24.7% | [5] -10.9% | [6] -32.6%

Cc1ccc(C(N)=O)cc1
inactive: [1] 20% | [2] -8.65% | [3] -1.55% | [4] -31.1% | [5] 17.9% | [6] 42.1%

NC(Cc1ccccc1)C(=O)O (stereo unspecified)
inactive: [1] -20.7% | [2] -12.4% | [3] -33.9% | [4] -73.7% | [5] -24.9% | [6] -20.6%

CC1=CC[C@H]2C(C)=CC[C@@H](C(C)C)[C@@H]2C1
inactive: [1] 10.4% | [2] 6.05% | [3] 24.2% | [4] 21.6% | [5] 13.1% | [6] 17.4%

COc1cc(C[C@H]2C(=O)OCC2Cc2ccc(OC)c(OC)c2)ccc1O (stereo partly specified)
inactive: [1] -39.1% | [2] -60.6% | [3] -26.9% | [4] -5.2% | [5] 2.05% | [6] -22.3%

C=CCC1=C(C)C(O)CC1=O (stereo unspecified)
inactive: [1] -21.9% | [2] -13.7% | [3] -0.75% | [4] -15.7% | [5] 0.7% | [6] -41.6%

NC(CCC(=O)NC1(C(=O)O)C2CC3CC(C2)CC1C3)C(=O)O (stereo unspecified)
inactive: [1] 6% | [2] -0.1% | [3] -5% | [4] -18% | [5] -4.4% | [6] 4.85%

CC(=O)c1c(-c2ccc(Cl)cc2)c(C#N)c(=S)n(C2OC(CO)C(O)C(O)C2O)c1C (stereo unspecified)
inactive: [1] -2.85% | [2] -6.3% | [3] 6.15% | [4] 14.8% | [5] -5.15% | [6] 12.2%

C=C(C)COc1ccc(/C=C/C(=O)OCC)cc1
inactive: [1] 9.8% | [2] -4% | [3] 4.5% | [4] 1.2% | [5] -6.25% | [6] -12.4%

O=[N+]([O-])c1cc(F)ccc1-c1ccc(F)cc1
inactive: [1] 2.35% | [2] -4.85% | [3] 0.7% | [4] -20.7% | [5] 2.8% | [6] 20.4%

O=P(O)(c1ccccc1Br)c1ccccc1Br
inactive: [1] 43.5% | [2] 10.6% | [3] 28% | [4] 26.2% | [5] 4.65% | [6] 20.2%

O=C1OC(c2ccc([N+](=O)[O-])cc2)=N/C1=C\c1cccc([N+](=O)[O-])c1
inactive: [1] 23.1% | [2] 20.9% | [3] 36.2% | [4] 38.2% | [5] 22.1% | [6] 52%

COC(=O)c1ncn(C(C(=O)OC)C(=O)OC)c1O
inactive: [1] -5.6% | [2] -6.75% | [3] -4.75% | [4] -14.4% | [5] -5.1% | [6] -10.8%

N#C/C(N)=C(\C#N)N=CNc1ccc(N)cc1
inactive: [1] -32.8% | [2] -31.1% | [3] -22.2% | [4] 23% | [5] 1.4% | [6] -10.9%

CCN(CC)CC(C(=O)Nc1c(C)cccc1C)/C(C)=N\NC(=O)C[N+](C)(C)C (stereo unspecified)
inactive: [1] 19.4% | [2] 4.85% | [3] -26.6% | [4] -21.8% | [5] -0.7% | [6] -1.9%

C[S+](C)CC(=O)c1ccccc1O
inactive: [1] -2.55% | [2] -9.7% | [3] 2.2% | [4] -62.4% | [5] 3.4% | [6] -0.6%

CCOC(=O)Nc1cc2c(c(N)n1)N=C(CN(C)c1ccccc1)CN2
inactive: [1] 22.9% | [2] 6.15% | [3] 59.5% | [4] 16.3% | [5] 35% | [6] 30.3%

O=[N+]([O-])c1cc(Br)cc2c1[nH]c1nc3ccc(C(F)(F)F)cc3nc12
inactive: [1] 45.5% | [2] -17.9% | [3] 8.1% | [4] 17.4% | [5] -2.2% | [6] -3.55%

O=C(O)c1cc(=O)[nH]c(=S)[nH]1
inactive: [1] -18.6% | [2] 5.65% | [3] -19.5% | [4] 8.05% | [5] -9.25% | [6] -15.6%

O=[N+]([O-])c1ccc(Cl)c(OCCBr)c1
inactive: [1] 0% | [2] 3.15% | [3] -2.05% | [4] 1.15% | [5] 31.9% | [6] 9%

Cc1ccc(S(=O)(=O)c2c(N)c3nc4ccccc4n3c3nc4ccccc4nc23)cc1
inactive: [1] 21.4% | [2] -10.3% | [3] -5.2% | [4] 25.7% | [5] -0.45% | [6] 13.1%

N#C/C(c1ccccc1)=[N+](/[O-])O
inactive: [1] 2.55% | [2] -4.9% | [3] 2.5% | [4] -20.7% | [5] -17.5% | [6] 13.7%

COc1ccc(CC2=c3cc(OC)c(OC)cc3=CCN2)cc1OC
inactive: [1] 12.1% | [2] 4.5% | [3] 9.7% | [4] 12.2% | [5] -2.85% | [6] -5.75%

NC(=O)C(=O)C1CCC2=C(Sc3ccccc3N2)C1=O (stereo unspecified)
inactive: [1] 39.5% | [2] -5.4% | [3] -6.35% | [4] 30.1% | [5] 34% | [6] 4.5%

CC(=O)OCC1(C)CCC(C)CO1 (stereo unspecified)
inactive: [1] -21.4% | [2] -4.45% | [3] 7.8% | [4] 15.2% | [5] 1.1% | [6] 7%

CCCN(CCC)S(=O)(=O)c1ccc(NC(=O)Oc2cc(C)ccc2C(C)C)cc1
inactive: [1] 32.5% | [2] 1.75% | [3] 24.2% | [4] 21.5% | [5] -5.25% | [6] 14.8%

CCOC(=O)c1c(C)csc1NC(=O)CSCC(=O)OC
inactive: [1] 10.2% | [2] -4% | [3] 30.5% | [4] 19.9% | [5] 41% | [6] 31.6%

N#CCCOCCSCCC#N
inactive: [1] 3% | [2] 5.15% | [3] -5.95% | [4] -5.45% | [5] 1% | [6] -1.8%
